Source: PubChem (National Center for Advancing Translational Sciences (NCATS))
This is a sample that favours compounds with a hit; in the whole collection about 19% have one here.
TDP1 cell noCPT – qHTS for Inhibitors of human tyrosyl-DNA phosphodiesterase 1 (TDP1): qHTS in cells in absence of CPT. 15% of 420,000 active. DT40 Tdp1-/- hTDP1 cells, no CPT, ATP luminescence, 48 h. Potency, µM (doses to about 46.2 µM), usual class: inhibitors; further: nearly all actives have a fitted effect of over 55% in size
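Chicken DT40 Tdp1-/- cells stably complemented with human TDP1 were seeded at 400 cells/well with DMSO in place of 20 nM camptothecin. After compound pinning, cells grew at least 48 hr at 37 °C; viability read by CellTiter-Glo luminescence.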
BCR signal inh – qHTS Assay to Find Inhibitors of Chronic Active B-Cell Receptor Signaling | ABC-DLBCL IkBa-CBG/CBR reporter, luminescence ratio, 4 h | Potency, µM (doses to about 46.1 µM), most hits filed as inhibitors | 0.05% of 340,000 active | AID 493014, 2011; active means well fitted inhibition curve with a large enough effect in the signal ratio, with a control signal flat, not every such curve was filed as active; inconclusive means small, poorly fitted or top-dose-only effect, or effect the other way, or a change in a side signal; the % refers to the signal ratio
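Doxycycline induced both beetle luciferases in TMD8 lymphoma cells; IKK-driven degradation limits the IkappaBalpha-fused green signal, while red luminescence normalises for cell number and nonspecific effects. Compounds tested up to 46 uM, 4 hrs.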
SW480 rereplic – A quantitative high throughput screen for small molecules that induce DNA re-replication in SW480 colon adenocarcinoma cells; SW480 DNA re-replication, Hoechst DNA content imaging, 48 h; Potency, µM (doses to about 46.1 µM), usual class: activators; 1.8% of 340,000 active; further: nearly all actives have a fitted effect of over 55% in size
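Compounds, transferred as 23 nL by pin tool, were incubated with cells for 48 hr; DNA content per nucleus was then quantified by Hoechst staining and fluorescence plate imaging.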
TDP1 cell CPT – qHTS for Inhibitors of human tyrosyl-DNA phosphodiesterase 1 (TDP1): qHTS in cells in presence of CPT | chicken DT40 Tdp1-/-;hTDP1 cells + 20 nM CPT, ATP luminescence, 48 h | Potency, µM (doses to about 46.2 µM), actives largely listed as inhibitors | 12% of 420,000 active; further: nearly all actives have a fitted effect of over 55% in size
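Chicken DT40 Tdp1-/- cells complemented with human TDP1, 400 cells/well, exposed to compounds plus 20 nM camptothecin for at least 48 h at 37 C; viability read as ATP content by CellTiter-Glo luminescence.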
MCF10A rerep – A quantitative high throughput screen for small molecules that induce DNA re-replication in MCF 10a normal breast cells; MCF 10A DNA re-replication, Hoechst nuclear intensity, 48 h; Potency, µM (titrated, usually from 46.1 µM), most hits filed as activators; 2.9% of 350,000 active; further: nearly all actives have a fitted effect of over 50% in size
IL1B secr inh – qHTS for Inhibitors of Inflammasome Signaling: IL-1-beta AlphaLISA Primary Screen; THP-1 LPS/ATP IL-1B secretion, AlphaLISA, 16 h; active compounds read low; activity change, % at 57.5 µM; 4.7% of 360,000 active; AID 743279, 2014; in the data active means activity change below about -50%; inconclusive means mostly about -30% to -49%
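Secreted IL-1B measured by AlphaLISA bead assay after 16 h compound exposure of THP-1 cells; compounds (final up to 57.5 uM) added 1 h before LPS (250 ng/mL) and ATP (1.25 mM) stimulation; lower signal means less secretion.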
A number is an active result; . = inactive; ? = inconclusive; / = no result shown; [ ] = dose if it differs, or a comment. Unless noted, the call rests on the fitted dose curve; in most records, active means well fitted curve in the direction sought with a large enough effect; inconclusive means small, poorly fitted or top-dose-only effect, or another doubt; inactive means no such curve, though single readings can be large; an effect the other way counts as inactive or inconclusive.

SMILES | TDP1 cell noCPT | BCR signal inh | SW480 rereplic | TDP1 cell CPT | MCF10A rerep | IL1B secr inh
Cn1c2c(c(=O)n(C)c1=O)C1c3cc(Cl)ccc3OCC1CO2 (stereo unspecified) | . | ? | . | . | . | .
CCOc1cc(-n2cnnn2)c(OCC)cc1NC(=O)c1cnccn1 | . | . | . | . | . | .
Cc1ccc(NC(=O)CSc2nc(C3CCCC3)nc3c2c(=O)n(C)c(=O)n3C)c(C)c1 | . | / | / | . | / | /
COc1ccccc1N1CC(C(=O)Nc2ccc(N3CCOCC3)cc2)CC1=O (stereo unspecified) | . | ? | . | . | . | .
Cc1nn(C)c2c1c(-c1ccccc1)cc(=O)n2Cc1ccc(Cl)cc1 | . | / | / | . | / | /
CC(=O)Nc1ccc(S(=O)(=O)NCCC(=O)NNC(=O)c2ccccc2O)cc1 | . | . | . | . | . | .
CCOc1ccccc1CNS(=O)(=O)c1cc2c(cc1C)NC(=O)CO2 | 23µM | / | / | ? | / | /
CCCN1C(=O)CC(c2ccc(OC)c(OC)c2)C1=O (stereo unspecified) | . | / | / | . | / | .
CN(C)CCNC(=O)c1cccc(-c2cnc3c(NC=O)cc(-c4cccc(F)c4)cn23)c1 | ? | / | / | ? | / | .
CCOC(=O)c1sc(-c2ccc(Cl)cc2Cl)nc1O | 18µM | . | 21µM | 26µM | ? | .
CCN(C(=O)CSc1nnnn1C)C1CCCCC1 | . | . | . | ? | . | .
COc1ccc(CCNC(=O)C(=O)NCC2CCCN2S(=O)(=O)c2ccccc2)cc1OC (stereo unspecified) | 13µM | . | . | ? | ? | .
CC(=O)Oc1c(Br)cc(N(C(C)=O)S(=O)(=O)c2ccccc2)c2ccccc12 | 6.5µM | ? | ? | ? | 16µM | .
CCOC(=O)c1sc(NC(=O)c2c(C)nn(Cc3ccccc3)c2C)cc1C | ? | ? | ? | 16µM | ? | .
CC(NCC(O)COC1CCC(C(C)(C)C)CC1)c1ccccc1 (stereo unspecified) | 20.6µM | . | . | ? | ? | -67.2
CCOc1ccc(-c2ccc(C3=CC(=O)C[C@H](c4ccc(F)cc4)C3)cc2)cc1 | . | / | / | . | / | .
O=C(Nc1ccc(Cl)cc1)c1cc2c(cc1O)[nH]c1ccccc12 | 4.11µM | . | . | 3.26µM | 4.61µM | -95.1
COc1ccc(N2CCN(S(=O)(=O)CCNC(=O)COc3ccccc3F)CC2)cc1 | . | / | / | . | / | /
O=C(Nc1c(-c2ccc3c(c2)OCO3)[nH][nH]c1=O)c1cccc(C(F)(F)F)c1 | ? | / | / | . | / | .
O=C(NC12CC3CC(CC(C3)C1)C2)c1ccccc1 | . | . | . | . | . | .
CCCn1c(=O)c(C(=O)Nc2ccccc2)c(O)c2ccccc21 | ? | . | . | ? | . | .
COc1cccc(-c2ccc(=O)n(CC(=O)Nc3cc4c(cc3NC(C)=O)OCCO4)n2)c1 | ? | . | . | . | . | .
CC1(C)Oc2ccc3ccc(=O)oc3c2/C(=C/NC2CCCCC2)C1=O | ? | . | ? | ? | 15µM | .
COc1ccc(-c2c(C#N)c(SCC(=O)Nc3ccc(C)cc3)nc(C)c2C(=O)Nc2ccccc2)cc1 | . | / | / | . | / | /
COC(=O)c1ncn(C2OC(COC(C)=O)C(OC(C)=O)C2OC(C)=O)n1 (stereo unspecified) | . | . | . | . | . | .
SMILES | TDP1 cell noCPT | BCR signal inh | SW480 rereplic | TDP1 cell CPT | MCF10A rerep | IL1B secr inh
CCCCCCCCCCCCCCCCCCCCCCO | . | / | . | . | . | /
COC(=O)CCCC1=CC2=C(c3ccccc3)C(=O)C(C)(OC(=O)C3CCCC3)C(=O)C2=CN1Cc1ccc2c(c1)OCO2 (stereo unspecified) | ? | . | . | 23µM | . | .
C=C(C)Cn1c2ccc(NC(=O)CCc3cccc(Cl)c3)cc2c(=O)n1C | 15µM | / | / | 18µM | / | .
COc1ccc(-n2c(-c3ccc(Br)cc3)n[nH]c2=S)cc1 | ? | . | . | ? | . | .
COc1cccc(-c2nc(CS(=O)(=O)CC(=O)Nc3c(C)cc(C)cc3C)c(C)o2)c1 | 23.1µM | / | / | 18.4µM | / | /
CCC1(c2ccc(Cl)cc2)NC(=O)N(CC(=O)NCc2ccc(F)cc2)C1=O (stereo unspecified) | 16µM | ? | . | ? | . | -53
